For 61 compounds, inhibition results are on record in PubChem BioAssay AID1626 (SRMLSC, 2009).

About 2,000 (0.91%) of roughly 220,000 compounds were called active. Not shown: some 2% with an inconclusive outcome. Not all results are given here. Results with a measured potency or affinity are listed apart. Values without a mark were called inactive. Rule as the data show it: inconclusive = inhibition above about 80% without an active follow-up result; inactive = below that; test concentration not stated here.

The test in a line: M. tuberculosis H37Rv growth inhibitors, H37Rv strain (AID 1626).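 Also: bacteria incubated seven days before Alamar blue readout; 0% = bacteria only wells and 100% = bacteria with antibiotic wells.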 Particulars: active compounds read high, concentration not given here.
One may read the inhibition as the change of the read-out against control, counted positive when it falls. Take `COC(=O)CSc1cc(C)nc2ccc(OC)cc12`: the inhibition is 10.7%.

On to `CCOC(=O)CSc1cc(C)nc2ccc(OC)cc12`, for which the inhibition was -0.58%.

`CCCCOC(=O)C1=C(C)Nc2ncnn2C1c1cccc(OC)c1` (stereo unspecified): the inhibition is -2.89%.

`Cc1[nH]c2ccccc2c1/C=N/NC(=O)CNC(=O)c1ccccc1`: the inhibition was -7.99%.

Regarding `Cc1cc(C)n(CC(C)NCc2cn[nH]c2-c2ccc(C)c(C)c2)n1` (stereo unspecified), the inhibition was 1.18%.

Take `CC1=C(/C=C/C(C)=C/C=C/C(C)=C/C(=O)O)C(C)(C)CCC1`: the inhibition was -5.32%.

Turning to `CC1=C(/C=C/C(C)=C/C=C/C(C)=C\C(=O)O)C(C)(C)CCC1`, the inhibition was -10.9%.

Regarding `CN(C)c1ccc(N=Nc2ccccc2C(=O)OCC(=O)NC2CCCC2)cc1`, the inhibition was 46%.

Regarding `CN(C)c1ccc(N=Nc2ccccc2C(=O)OCC(=O)N(C)C2CCCCC2)cc1`, the inhibition was 27.3%.

For the compound `Nc1cc(C(=O)c2cccs2)ccc1Cl`, the inhibition was -7.59%.

With `Cc1ncc([N+](=O)[O-])n1CC(=O)NC(C)(C)C`, the inhibition was -1.73%.

For `CC(=O)N/C(=C\c1ccc(F)cc1)C(=O)N(C)C`, the inhibition was -5.54%.

On to `COc1ccc(N2CCN(C(CNC(=O)c3cccc(Cl)c3)c3cccnc3)CC2)cc1` (stereo unspecified), for which the inhibition was -9.59%.

With `COc1ccc(CCNCC(O)COc2cccc(Br)c2)cc1` (stereo unspecified), the inhibition was -1.52%.

Regarding `OC(CNCCc1ccccc1)COc1ccc(OCC(O)CNCCc2ccccc2)cc1` (stereo unspecified), the inhibition was -6.51%.

Turning to `CCN(CC)S(=O)(=O)c1ccc(N2CCOCC2)c(NC(=O)c2cccc3ccccc23)c1`, the inhibition was 11.2%.

In the case of `CC1CN(C(=O)c2cccc(S(=O)(=O)N3CCOCC3)c2)CC(C)O1` (stereo unspecified), the inhibition is -11.8%.

`Cc1ccccc1-n1ncc(C(C)NC(=O)c2ccccc2)c1C` (stereo unspecified): the inhibition is -0.68%.

For `O=C(NCc1ccccc1)NC(=O)c1ccccc1`, the inhibition is -2.58%.

As to `COCCN=C1Sc2nc3ccc(C)cc3cc2CN1Cc1ccco1`, the inhibition was -8.23%.

`COCCN=C1Sc2nc3cc(C)c(C)cc3cc2CN1Cc1cccs1`: the inhibition was 10%.

Regarding `O=C(O)c1cn(-c2ccc(F)c(F)c2)c2c(F)c(F)c(F)c(F)c2c1=O`, the inhibition was 6.77%.

In the case of `Cc1c(-n2cc(C(=O)O)c(=O)c3cc(F)c(N4CCCC4)c(F)c32)c(=O)n(-c2ccccc2)n1C`, the inhibition was 3.58%.

For `COC(=O)c1c(N2C(=O)[C@H]3[C@@H](C2=O)[C@]2(C(=O)Nc4c2ccc(C)c4C)N2CCC[C@@H]32)sc(C)c1C`, the inhibition is 4.68%.

As for `CN(C)c1ccc(/C=N/N=C(N)N)cc1[N+](=O)[O-]`, the inhibition is -2.01%.

Take `O=c1c2cc(NC(=S)N3CCCC3)ccc2nc2n1CCCCC2`: the inhibition was 5.39%.

For the compound `O=C(O)C12C[C@H]3C[C@@H](C1)CC(n1ncc(N4CCN(c5ccccc5)CC4)c(Cl)c1=O)(C3)C2`, the inhibition was -7.44%.

Consider `Cc1ccc(N=CC2=C(O)CC(c3ccco3)CC2=O)cc1` (stereo unspecified), for which the inhibition was -4.64%.

Take `CCc1ccc(N=CC2=C(O)CC(c3ccco3)CC2=O)cc1` (stereo unspecified): the inhibition is 81%.

As for `COC(=O)c1[nH]c2cccc(OC)c2c1NC(=O)CCN1CCC(C(N)=O)CC1`, the inhibition is -3.72%.

Turning to `CNC(=O)c1csc(-c2ccncc2)n1`, the inhibition was -3.82%.

As to `O=C(O)c1ccc(-c2nc(-c3ccc(Cl)c(Cl)c3)cs2)cc1`, the inhibition was 8.4%.

With `CNC(=O)c1csc(-c2ccc(C)cc2)n1`, the inhibition was -5.14%.

Take `O=C(O)c1ccc(-c2nc(-c3ccccc3)cs2)cc1`: the inhibition is -1.73%.

Regarding `CC(C)OCCCNS(=O)(=O)c1ccc2c(c1)OCCO2`, the inhibition is 2.36%.

On to `CN(C(=O)CO/N=C/c1ccc(OC(F)F)cc1)C1CCS(=O)(=O)C1` (stereo unspecified), for which the inhibition was 8.36%.

As to `CCOc1ccc(-c2cc(CCCC(=O)NCCCOC)no2)cc1`, the inhibition was 4.11%.

On to `CCOc1ccc(-c2cc(CCCC(=O)NCCc3ccccc3)no2)cc1`, for which the inhibition was 4.69%.

As for `CCOc1ccc(-c2cc(CCCC(=O)Nc3cc(OC)ccc3OC)no2)cc1`, the inhibition was 9.58%.

For `CCOc1ccc(-c2cc(CCCC(=O)NCCC(C)C)no2)cc1`, the inhibition was -2.14%.

Take `CN(C)c1nc(-c2ccccn2)nnc1-c1ccccc1`: the inhibition was 68%.

`C=CCNc1nc(-c2ccccn2)nnc1-c1ccccc1`: the inhibition was 37%.

For `Cc1ccn(C(=O)c2cc3c(C)nn(-c4ccccc4)c3s2)n1`, the inhibition was 10.1%.

As for `CC(C)(O)C(=O)NNC(=S)Nc1ccc(F)c(Cl)c1`, the inhibition was 14.7%.

For `Cc1ccc(N2C(=O)C(CN3CCCC3)C2c2ccccc2)cc1` (stereo unspecified), the inhibition was 27.1%.

Regarding `COc1ccc(N2C(=O)C3CCCN3C2c2ccccc2F)cc1` (stereo unspecified), the inhibition was -5.95%.

Regarding `COC(=O)C1=C(SC)N(c2ccc(OC)cc2)C(c2ccccc2)CC1=O` (stereo unspecified), the inhibition is -3.65%.

Consider `O=C1c2ccccc2NC(c2ccc3c(c2)OCCO3)N1c1ccc2c(c1)OCCO2` (stereo unspecified), for which the inhibition is -7.93%.

For `Cc1ccc(N2C(=O)C(CN(C)C)C2c2ccccc2)cc1` (stereo unspecified), the inhibition was -4.35%.

Regarding `O=C(O)C1CC(=O)N(c2ccc3c(c2)OCCO3)C1` (stereo unspecified), the inhibition is 5.06%.

For the compound `O=C(NN1CCOCC1)c1cc(-c2ccc(Br)cc2)nc2ccccc12`, the inhibition was 7.15%.

As for `CC(=O)NCCC(=O)Nc1ccc(F)cc1C`, the inhibition was -1.47%.

With `Cc1nn(-c2cccc([N+](=O)[O-])c2)c(N)c1-c1ccccc1`, the inhibition is 7.18%.

As to `COCCNc1nc(-c2ccc(OC)cc2)c(-c2ccc(OC)cc2)s1`, the inhibition is 15.7%.

With `Cc1csc(Cn2c(CN(C)C)nc3ccccc3c2=O)n1`, the inhibition is 5.39%.

Regarding `COc1cc([N+](=O)[O-])cc(CN2CCCCC2)c1O`, the inhibition was 2.21%.

In the case of `O=C(CN1CCc2ccccc2C1)NC1CCCC1`, the inhibition is -13.6%.

For the compound `CC(=O)N(Cc1c(C)nn(-c2ccccc2)c1Cl)c1ccc(Cl)cc1`, the inhibition was -13.6%.

Regarding `CCC(=O)N(Cc1c(C)nn(-c2ccccc2)c1Cl)c1ccc(Cl)cc1`, the inhibition was 8.67%.

Take `CCn1cc(C(=O)OCC(=O)c2ccc(Cl)cc2)c(=O)c2ccc(C)nc21`: the inhibition is -8.38%.

For `O=C1CC(c2ccc(F)cc2)Sc2nc(C34CC5CC(CC(C5)C3)C4)nn21` (stereo unspecified), the inhibition was 5.92%.
